Rows were chosen to be rich in hits. Some 1.3% of all compounds tested hit in one or more screens of this group.
Gli-Sufu block: blocks Gli-Sufu signaling in a luciferase reporter. Sufu-KO-LIGHT fibroblasts, Gli luciferase reporter luminescence. inhibition, % at 5 µM. actives 0.74% (n = 340,000);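 active means inhibition above about 55%, limit read from the data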;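 further: 0% = DMSO-treated cells and 100% = wells with medium but no cells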
LRH-1 inv ag: NR5A2 inverse agonism in reporter assay. O00482. HEK293T StAR-luciferase reporter, LRH-1 transfected, 24 h. inhibition, % at 3.6 µM. actives 0.13% (n = 360,000);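 active means inhibition above the mean inhibition of all tested compounds plus 3 SD, cut at about 73% in these data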;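 further: 0% = DMSO wells and 100% = reporter-only cells lacking LRH-1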
Target sequence (O00482 whole entry, looked up): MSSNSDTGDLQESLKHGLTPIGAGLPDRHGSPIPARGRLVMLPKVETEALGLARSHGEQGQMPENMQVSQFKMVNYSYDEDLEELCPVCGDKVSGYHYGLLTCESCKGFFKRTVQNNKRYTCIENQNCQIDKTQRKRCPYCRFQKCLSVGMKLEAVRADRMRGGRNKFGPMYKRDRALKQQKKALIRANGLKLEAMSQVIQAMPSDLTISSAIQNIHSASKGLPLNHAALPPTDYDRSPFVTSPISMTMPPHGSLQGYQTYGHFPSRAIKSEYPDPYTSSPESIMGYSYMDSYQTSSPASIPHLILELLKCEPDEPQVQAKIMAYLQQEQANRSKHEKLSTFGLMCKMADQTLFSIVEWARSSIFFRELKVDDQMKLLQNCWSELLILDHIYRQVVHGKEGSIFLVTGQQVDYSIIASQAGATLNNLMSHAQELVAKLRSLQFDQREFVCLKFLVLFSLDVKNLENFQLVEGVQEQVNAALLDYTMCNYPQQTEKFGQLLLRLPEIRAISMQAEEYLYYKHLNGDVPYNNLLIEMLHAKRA
SRC2 inh: human SRC2 (NCOA2) inhibition. HEK293 GAL4-SRC2 luciferase reporter, luminescence. inhibition, % at 9 µM. Q15596. actives 0.17% (n = 370,000);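 active means inhibition above the mean inhibition of all tested compounds plus 3 SD, set per campaign, cut at about 52% in these data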;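 further: 0% = DMSO treated cells and 100% = cells given Gossypol at 36 µM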
SRC1 inh: human NCOA1 inhibition | HEK293 GAL4-SRC1 luciferase reporter, luminescence | inhibition, % at 3.6 µM | actives 0.12% (n = 360,000) | AID 588354;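 active means inhibition above the campaign mean plus 3 SD, with each screening campaign given its own cutoff, cut at about 60% in these data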;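 further: 0% = DMSO treated cells and 100% = gossypol at 36 µM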
SRC3 inh: inhibitors of human steroid receptor coactivator 3 (SRC3); Q9Y6Q9; HEK293 GAL4-SRC3 luciferase reporter, luminescence; inhibition, % at 3.6 µM; actives 0.17% (n = 360,000);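 active means inhibition above a per-campaign cutoff, the mean of all compounds plus 3 SD, cut at about 60% in these data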;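 further: 0% = DMSO-treated cells and 100% = gossypol-treated cells at 36 µM; higher means less SRC3-driven luciferase light from the GAL4 reporter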
COUP-TFII inh: inhibitors of human COUP-TFII (NR2F2); P24468; HEK293T NGFI-A luciferase reporter, luminescence; inhibition, % at 8.6 µM; actives 0.7% (n = 370,000); AID 686940;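 active means inhibition above a per-plate cutoff, mean inhibition of test wells between control levels plus 3 SD, cut at about 38% in these data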;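 further: cells cotransfected with COUP-TFII expression vector driving the NGFI-A reporter; 0% = median of COUP-TF2 test wells and 100% = reporter-only cells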
Gli-Sufu confirm: Gli-SUFU antagonism confirmation, single concentration; AID 602428; shares compounds with Gli-Sufu block; actives 40% (n = 2,500); Sufu-KO-LIGHT cells, Gli luciferase reporter, luminescence; inhibition, % at 5 µM;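 active means mean inhibition at 5 µM reaching about 45%, limit read from the data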;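 further: plate controls were DMSO-treated cells for no effect and wells lacking cells for full effect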
SufuKO cytotox: counter-screen for Gli-SUFU antagonists: cytotoxicity. shares compounds with Gli-Sufu block. Sufu-KO-LIGHT cells cytotoxicity, ATP luminescence. cytotoxicity, % at 5 µM. actives 32% (n = 2,500). AID 651994;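 active means mean cytotoxicity at 5 µM above about 25%, limit read from the data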;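 further: cells exposed to compound overnight for roughly 16 to 18 hours; plate controls were DMSO wells with cells for no effect and medium without cells for full effect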
Wnt3a counter: inhibits Wnt3a reporter, counter-screen for Gli-SUFU antagonists; shares compounds with Gli-Sufu block; Wnt-LIGHT cells, Wnt3a-driven luciferase reporter, luminescence; inhibition, % at 6.25 µM; actives 20% (n = 2,500); AID 651995;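 active means mean inhibition above about 25%, limit read from the data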
The depositor's hits bear a star; · = not tested or not shown.

SMILES	Gli-Sufu block	LRH-1 inv ag	SRC2 inh	SRC1 inh	SRC3 inh	COUP-TFII inh	Gli-Sufu confirm	SufuKO cytotox	Wnt3a counter
Cc1ccc(-c2csc(NC(=O)COc3ccc(N(C)S(=O)(=O)c4ccc(C)cc4)cc3)n2)cc1	7	16	5	0	22	8	·	·	·
O=C(NC(=S)Nc1ccccc1Cl)c1cnn2c(C(F)(F)F)cc(C(F)(F)F)nc12	56*	4	-7	5	12	15	27	11	-15
COc1ccc(C(=O)OCCCN(C)C2CN(Cc3cn(Cc4ccc([N+](=O)[O-])cc4)nn3)S(=O)(=O)C2)cc1OC (centres undefined)	·	·	-7	·	·	2	·	·	·
N#CCSc1nnc(-c2ccc(S(=O)(=O)N3CCOCC3)cc2)n1CC1CCCO1 (centres undefined)	94*	-26	-20	-11	-3	1	30	2	10
COc1cc(Br)cc(/C=N/N(CCO)C2=NS(=O)(=O)c3ccccc32)c1OC	64*	-9	-73	-11	-20	-1	42	7	-12
CC(COc1cccc(Br)c1)CN1CCC(C(O)(c2ccccc2)c2ccccc2)CC1 (centres undefined)	·	·	-8	·	·	-7	·	·	·
O=S1(=O)c2c(cccc2N2CCSCC2)Oc2ccccc2CN1Cc1cn(Cc2cccc(C(F)(F)F)c2)nn1	·	·	10	·	·	0	·	·	·
C#CCN1CC(N(C)CCCO)CS1(=O)=O (centres undefined)	·	·	23	·	·	0	·	·	·
O=C(N/N=C/c1ccc(O)c(O)c1)c1cccc(S(=O)(=O)N2CCCCC2)c1	-2	-2	-30	-7	12	-1	·	·	·
COc1ccc2c(c1OC)C(=O)OC2C1c2c(cc3c(c2OC)OCO3)CCN1C (centres undefined)	51	7	-6	-4	4	-7	34	17	-6
O=C(CSc1nc2sc3c(c2c(=O)n1-c1ccccc1)CCCC3)NCc1ccco1	64*	57	-15	50	42	9	28	4	-8
NNC(=O)c1ccc(N2CCc3ccccc32)c([N+](=O)[O-])c1	0	11	7	5	10	-14	·	·	·
CN(C)c1ncnc2c1ccn2C1OC(CO)C(O)C1O (centres undefined)	62*	-63	-35	10	-60	-28	68*	48*	40*
C=CCn1c(CCC(O)COCCC)n[nH]c1=S (centres undefined)	54	1	0	-17	-1	-10	11	22	-21
Cc1ccc(-c2nc3sc4c(N)ncnc4c3c3c2CCCC3)cc1	55	-4	3	-13	4	7	28	-14	25*
CC(C)NC(=O)[C@]1(C#N)CC(=O)N(C)[C@@H]1c1ccccc1	·	·	18	·	·	-7	·	·	·
CSc1nc(N)nc2c1ncn2CC(=O)N1CCN(Cc2c(C)cc(C)cc2C)CC1	51	26	22	35	16	51*	62*	27*	44*
COc1cc2c(c(OC)c1OC)-c1ccc(N(C)CC(OC)OC)c(=O)cc1[C@@H](NC(C)=O)CC2	57*	18	9	-26	4	-53	58*	34*	-75
Cc1ccc(-c2nnc(SCC(=O)Nc3ccc(F)cc3F)n2Cc2ccco2)cc1	·	·	-11	·	·	2	·	·	·
CCCn1c(SCC(=O)Nc2nc(-c3ccc(OC)cc3)cs2)nc2c1c(=O)n(C)c(=O)n2C	59*	-5	-31	8	-12	2	51*	12	5
Cc1cccc(NC(=O)Nc2ccccc2C(=O)N2CCCC2)c1	·	·	-3	·	·	-14	·	·	·
COCCN(Cc1cc2cc3c(cc2nc1Cl)OCO3)C(=O)Nc1ccc(OC)cc1	55	13	-8	-4	2	-2	29	-1	-20
O=C(CCc1ccccc1)N[C@H]1[C@H](O)CCC[C@]12C(=O)N(Cc1ccccc1)c1ccccc12	·	·	4	·	·	-2	·	·	·
CCNS(=O)(=O)c1ccc(CCC(=O)N2CCN(Cc3ccccc3)CC2)cc1	1	8	23	-12	13	7	·	·	·
CCOc1ccccc1C(=O)Nc1ccc2nc(C)[nH]c(=O)c2c1	·	·	-11	·	·	-24	·	·	·
SMILES	Gli-Sufu block	LRH-1 inv ag	SRC2 inh	SRC1 inh	SRC3 inh	COUP-TFII inh	Gli-Sufu confirm	SufuKO cytotox	Wnt3a counter
COc1ccc(C(CNc2ncnc3sccc23)N(C)C)cc1OC (centres undefined)	-10	15	-21	-22	3	-6	·	·	·
CC(=NNC(=S)N1CC2CCC(CC2)C1)c1cnccn1	55	8	-29	77*	78*	-1	·	·	·
NS(=O)(=O)c1ccc(NC(=O)CSC2=NC(=O)C(c3ccccc3)C(=O)N2)cc1 (centres undefined)	88*	-3	-49	-19	2	16	9	2	-11
O=C(NCCCn1ccnc1)/C(=C\c1cccnc1)NC(=O)c1cccc(Br)c1	98*	6	-3	0	-1	-10	37	13	13
COCCn1c(C)cc(C2=NNC(=Nc3ccccc3)SC2)c1C	54	43	22	32	39	27	12	40*	19
COc1cc(-c2c(-c3cc(OC)c(OC)c(OC)c3)noc2C)ccc1F	51	·	24	·	·	-97	67*	65*	0
CCOc1ccc(S(=O)(=O)N(C)c2ccc(OCC(=O)NCc3cccnc3)cc2)cc1	-13	-3	-2	-1	-7	-1	·	·	·
O=C(Cc1csc(Nc2nc(=S)[nH]c3ccccc23)n1)NCCCN1CCN(c2ccccc2F)CC1	86*	15	-9	-19	-3	11	37	21	-41
CCOC(=O)c1sc2nc(CC(=O)OC)nc(NCc3ccc(Cl)cc3)c2c1C	55*	5	·	7	-6	·	53*	26*	-19
COc1nnc(-c2ccc(N3CCCCC3)c(N)c2)c2ccccc12	53	-23	-27	5	-31	-4	59*	19	-36
CCOCCCNC(=O)C(NC(=O)c1ccc(NC(C)=O)cc1)c1ccc(Cl)cc1 (centres undefined)	4	11	5	2	-7	-8	·	·	·
COc1ccc(C(=O)CN2C(=O)c3ccccc3S2(=O)=O)cc1Br	20	23	21	-4	-8	10	·	·	·
O=C(NCCCN1CCOCC1)c1ccc(CSc2ccc(Cl)cc2)cc1	57*	-17	-2	13	14	5	22	16	-50
O=C(O)CCCCCN1C(=O)C2CCCCC2C1=O (centres undefined)	70*	0	0	0	-2	4	19	3	-18
c1ccc(-n2c(SCc3cccc4ccccc34)nnc2-c2ccncc2)cc1	·	·	4	·	·	4	·	·	·
COc1ccc(Cc2nnc(N/N=C/c3ccc(O)cc3)[nH]c2=O)cc1OC	82*	6	53*	22	69*	17	85*	29*	73*
O=C(Nc1ncc(Cc2ccc(SC(F)F)cc2)s1)c1ccc(OC(F)F)cc1	60*	8	32	15	9	-54	71*	66*	4
CCCC[C@H]1C2CC(OC(=O)Nc3ccccc3OC)C(C2)[C@H]2CCCCN21 (some centres undefined)	·	·	3	·	·	8	·	·	·
